Broadly, the Inhibition is the percentage by which the read-out fell short of the control. A lower Inhibition goes with a response near the control.

Common to all, as to format: functional
Test [1] has as its system Plasmodium falciparum. The test can be described thus: GSK_TCMDC: Inhibition of Plasmodium falciparum 3D7 in whole red blood cells, using parasite LDH activity as an index of growth. Test compounds present at 2uM.
In test [2] the test system is Plasmodium falciparum. Briefly: GSK_TCMDC: Inhibition of Plasmodium falciparum Dd2 in whole red blood cells, using parasite LDH activity as an index of growth. Test compounds present at 2uM.
The next test deals with HepG2. The test can be described thus: GSK_TCMDC: Percent inhibition of human HepG2 cell line. Test compounds present at 10uM.

In the case of `O=C(Nc1cccc(-c2ccc(-c3nc4cc(F)ccc4[nH]3)cc2)c1)c1ccoc1`, the Inhibition with Plasmodium falciparum [1] is 85%; in the test on Plasmodium falciparum [2] it was 6%; in the test with HepG2 it was 39%.
With `O=C(NCc1cccc(F)c1)Nc1ccc(-c2cccc(-c3nc4ccccc4[nH]3)c2)cc1`, the Inhibition is reported as 86% with Plasmodium falciparum [1], 2% in the test on Plasmodium falciparum [2] and 14% with HepG2.
On the same counts, the results for `O=C(c1cccc(-c2cccc(-c3nc4ccccc4[nH]3)c2)c1)N1CCCCC1CN1CCC(O)C1` (stereo not given) are 100%, 56% and 66%.
With `CC1CCCN(C(=O)C(C)Nc2cc(Cl)ccc2N2CCOCC2)C1` (stereo not given), the results for the Inhibition in the test with Plasmodium falciparum [1], in the test on Plasmodium falciparum [2] and with HepG2 were 100%, 96% and 0%, respectively.
On the same counts, the results for `COc1ccc(NC(=O)c2cn(-c3ccc(C(C)(C)C)cc3)nc2C)cc1N1CCN(C)CC1` are 96%, 71% and 33%.
Regarding `Cc1ccc(-c2ccc3c(c2)C=C(C(=O)NCC2CCN(CC4CCN(C(=O)/C=C/c5ccc(Cl)c(Cl)c5)CC4)CC2)CCC3)cc1`, the Inhibition with Plasmodium falciparum [1] was determined as 99%; in the test on Plasmodium falciparum [2] it was 70%; with HepG2, 96%.
As for `CCCCCN1C(=O)N(c2ccc(Cl)c(Cl)c2)C(N(O)C(=O)Nc2ccc(Cl)c(Cl)c2)C1(C)C` (stereo not given), the figures for the Inhibition with Plasmodium falciparum [1], with Plasmodium falciparum [2] and in the test with HepG2 were 94%, 99% and 0%, respectively.
Consider `COc1ccc2nc(C)cc(Nc3ccc(N4CCN(C)CC4)cc3)c2c1`, for which the values for the Inhibition in the test with Plasmodium falciparum [1], in the test with Plasmodium falciparum [2] and in the test with HepG2 were 100%, 3% and 1%, respectively.
On the same counts, the results for `CC[C@H](C)[C@@H](C(=O)N1CCOCC1)N1CC[C@H](NS(=O)(=O)CC(C)(C)c2ccc(Cl)cc2)C1=O` are 100%, 95% and 0%.
As to `Fc1cccc(COc2ccc(Nc3ncnc4cc(/C=C/[C@@H]5CCCN5)sc34)cc2Cl)c1`, the figures for the Inhibition with Plasmodium falciparum [1], in the test on Plasmodium falciparum [2] and in the test with HepG2 were 100%, 56% and 17%, respectively.

For the origin of these results see ChEMBL document CHEMBL1157539, “Thousands of chemical starting points for antimalarial lead identification” (Nature, 2010).
